# Target: T1, Aspartate--tRNA(Asp/Asn) ligase (Mycobacterium tuberculosis (strain ATCC 25618 / H37Rv)) (UniProt P9WFW3); note: in the data most compounds retested in dose-response had high values
# T1 sequence (whole entry): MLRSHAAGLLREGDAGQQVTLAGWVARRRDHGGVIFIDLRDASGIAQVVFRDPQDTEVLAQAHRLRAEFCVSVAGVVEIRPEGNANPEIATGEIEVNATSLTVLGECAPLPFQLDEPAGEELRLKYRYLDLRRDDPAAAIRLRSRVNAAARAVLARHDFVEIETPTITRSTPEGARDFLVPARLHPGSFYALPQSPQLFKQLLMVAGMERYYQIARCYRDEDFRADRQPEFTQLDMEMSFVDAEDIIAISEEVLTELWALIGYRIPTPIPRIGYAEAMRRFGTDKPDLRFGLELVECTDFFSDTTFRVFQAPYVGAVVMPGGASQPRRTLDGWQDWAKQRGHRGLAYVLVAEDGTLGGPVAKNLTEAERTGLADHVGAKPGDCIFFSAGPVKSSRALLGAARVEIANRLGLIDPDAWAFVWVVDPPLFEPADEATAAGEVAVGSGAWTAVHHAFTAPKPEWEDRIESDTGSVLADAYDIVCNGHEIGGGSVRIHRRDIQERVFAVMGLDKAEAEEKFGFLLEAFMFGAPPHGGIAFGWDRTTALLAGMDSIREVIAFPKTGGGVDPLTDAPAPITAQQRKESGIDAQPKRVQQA
# Assay: Assay for Asp RNA synthetase-1 from Mycobacterium tuberculosis
# Type: functional
# Set-up: scale not given: direction of the effect not stated beside the values
# Conditions: 30 µM
row,Compound,Percent Effect [%]
1,O=C1COC2(CCN(Cc3ccccn3)CC2)CN1CC1CC1,4.21
2,O=C(Cn1ccc2ccccc21)NCc1ccc(C(=O)O)cc1,5.27
3,O=C(c1cc(=O)[nH]c(=O)[nH]1)N1CCCCC1c1ccc(F)cc1 (stereo not given),0.947
4,CC(C)NC(=O)C1CN(C(=O)N2CCCC2)CC12CCOCC2 (stereo not given),-2.03
5,Cc1nc(C)n(CC2CN(CC(=O)Nc3nccs3)CCO2)n1 (stereo not given),-3.2
6,CN(C)c1ncc(CN2CCC(c3nnsc3S(C)(=O)=O)CC2)cn1,-3.26
7,Cn1ccnc1-c1cccc(NC(=O)NCCCO)c1,-2.56
8,CC(C)OCCC(=O)N(C)CCCc1cc(-c2ccccc2)no1,2.1
9,CSCC(=O)N1CCCN(c2ccccc2C)CC1,0.55
10,CC(C)c1nc(C2CCCN2Cc2ccn(C)c(=O)c2)no1 (stereo not given),3.39
11,COCCNC(=O)c1cc(S(=O)(=O)N2CCCCC2)cs1,0.21
12,Cc1noc2nc(C3CCN(CC4=CCCOC4)CC3)cc(C(F)F)c12,12.2
13,CCCNC(=O)CNc1cc(C#N)ccc1OCC,-8.31
14,COc1cccc(CNCc2nnc3n2CC(C(F)(F)F)CC3)c1 (stereo not given),-0.0987
15,Cc1ccc(NC(=O)N2CCN(Cc3noc(C4CC4)n3)CC2)cc1,-2.14
16,O=C(c1nc(-c2ccc3cc[nH]c3c2)no1)N1CCCC1,-0.958
17,Cn1nc2c(cc1=O)CN(CCc1nc3ccccc3c(=O)[nH]1)CC2,7.01
18,Cc1cc(CN2CCCC(C)(CO)C2)ccc1F (stereo not given),-3.62
19,CC(C)C(C(=O)N1CCC(N(C)c2cccnn2)CC1)n1cncn1 (stereo not given),-3.21
20,COc1ccc(NC(=O)C(c2cccc(F)c2)N2CCOCC2)cc1 (stereo not given),5.63

row,Compound,Percent Effect [%]
1,Cc1ccc(NC2CCN(C(=O)c3cc[nH]n3)CC2)nn1,-1.83
2,CN1CCC(CCNC(=O)c2ccc(N(C)S(C)(=O)=O)cc2Cl)CC1,1.1
3,Cc1ccc(CNC(=O)CN2CCN(CC(O)c3ccco3)CC2)cc1 (stereo not given),-6.22
4,Cn1ncc2c1CN(Cc1cccnc1)CC2COCC1CC1 (stereo not given),2.03
5,Cc1ccc(OCC(=O)NS(=O)(=O)c2cccnc2)cc1C,-2.57
6,CC(C(=O)N1CCC(Nc2cccnn2)CC1)n1ccnc1 (stereo not given),7.4
7,Cc1occc1C(=O)N1CCC2(CCC2NC(=O)c2ccn(C)c2)CC1 (stereo not given),-3.29
8,Cc1nn(C)c(C)c1C1CCCN1C(=O)c1cc[nH]n1 (stereo not given),-5.05
9,Cc1ccc(CN2CCOC3(CCCN(C(=O)c4ccco4)C3)C2)s1 (stereo not given),4.58
10,COc1ccc2c(c1)CN(Cc1nc3c(cnn3C)c(=O)[nH]1)CC2,-4.4
11,CC(OCC1CC1)C(=O)N1CCCN(c2ncccc2C#N)CC1 (stereo not given),2.42
12,CS(=O)(=O)NC1CCc2c(ccc(=O)n2CC2CC2)C1 (stereo not given),2.4
13,N#Cc1ccc(NCCNc2ccc(C(F)(F)F)cn2)nc1,-3.59
14,COCCCNC(=O)CN(C)C(=O)c1cc(C)ccc1O,0.583
15,c1cc(-c2noc(CN3CCn4c(nnc4C4CC4)C3)n2)co1,-0.544
16,CC(C)(C)c1n[nH]c(C2CN(C(=O)c3cc(C4CC4)on3)CCO2)n1 (stereo not given),-2.16
17,Cc1cc(N2CCC(c3nnc(CN(C)C)n3C3CC3)CC2)ccn1,5.21
18,COC(=O)COc1nc(CC(C)C)c2c(c1C#N)CCCC2,-0.893
19,O=C(Nc1ccccn1)C1=NN(c2ccccc2)C(=O)CN1,0.657
20,Cc1cncc(C(=O)N2CCC(Cn3cc(-c4ccsc4)nn3)CC2)c1,-0.792

# Target: Shiga toxin 2 (Escherichia coli O157:H7) (UniProt P09385+P09386)
# Assay: E. coli 0.157:H7 Shiga Toxin SOP - stx2 screening assay
# Type: functional
# Set-up: scale not given: direction of the effect not stated beside the values
# Conditions: 30 µM
row,Compound,Percent Effect [%]
1,O=C1COC2(CCN(Cc3ccccn3)CC2)CN1CC1CC1,-7.99
2,O=C(Cn1ccc2ccccc21)NCc1ccc(C(=O)O)cc1,6.55
3,O=C(c1cc(=O)[nH]c(=O)[nH]1)N1CCCCC1c1ccc(F)cc1 (stereo not given),-12.6
4,CC(C)NC(=O)C1CN(C(=O)N2CCCC2)CC12CCOCC2 (stereo not given),8.24
5,Cc1nc(C)n(CC2CN(CC(=O)Nc3nccs3)CCO2)n1 (stereo not given),0.609
6,CN(C)c1ncc(CN2CCC(c3nnsc3S(C)(=O)=O)CC2)cn1,1.96
7,Cn1ccnc1-c1cccc(NC(=O)NCCCO)c1,-54.8
8,CC(C)OCCC(=O)N(C)CCCc1cc(-c2ccccc2)no1,38.9
9,CSCC(=O)N1CCCN(c2ccccc2C)CC1,-18.5
10,CC(C)c1nc(C2CCCN2Cc2ccn(C)c(=O)c2)no1 (stereo not given),-44.4
11,COCCNC(=O)c1cc(S(=O)(=O)N2CCCCC2)cs1,-0.342
12,Cc1noc2nc(C3CCN(CC4=CCCOC4)CC3)cc(C(F)F)c12,-23.1
13,CCCNC(=O)CNc1cc(C#N)ccc1OCC,-4.19
14,COc1cccc(CNCc2nnc3n2CC(C(F)(F)F)CC3)c1 (stereo not given),-19.1
15,Cc1ccc(NC(=O)N2CCN(Cc3noc(C4CC4)n3)CC2)cc1,-9.31
16,O=C(c1nc(-c2ccc3cc[nH]c3c2)no1)N1CCCC1,-77.4
17,Cn1nc2c(cc1=O)CN(CCc1nc3ccccc3c(=O)[nH]1)CC2,2.17
18,Cc1cc(CN2CCCC(C)(CO)C2)ccc1F (stereo not given),14.3
19,CC(C)C(C(=O)N1CCC(N(C)c2cccnn2)CC1)n1cncn1 (stereo not given),11.4
20,COc1ccc(NC(=O)C(c2cccc(F)c2)N2CCOCC2)cc1 (stereo not given),-8.77

row,Compound,Percent Effect [%]
1,Cc1ccc(NC2CCN(C(=O)c3cc[nH]n3)CC2)nn1,18.1
2,CN1CCC(CCNC(=O)c2ccc(N(C)S(C)(=O)=O)cc2Cl)CC1,-50.8
3,Cc1ccc(CNC(=O)CN2CCN(CC(O)c3ccco3)CC2)cc1 (stereo not given),-10.6
4,Cn1ncc2c1CN(Cc1cccnc1)CC2COCC1CC1 (stereo not given),-44.8
5,Cc1ccc(OCC(=O)NS(=O)(=O)c2cccnc2)cc1C,26.6
6,CC(C(=O)N1CCC(Nc2cccnn2)CC1)n1ccnc1 (stereo not given),0.729
7,Cc1occc1C(=O)N1CCC2(CCC2NC(=O)c2ccn(C)c2)CC1 (stereo not given),13.8
8,Cc1nn(C)c(C)c1C1CCCN1C(=O)c1cc[nH]n1 (stereo not given),11.4
9,Cc1ccc(CN2CCOC3(CCCN(C(=O)c4ccco4)C3)C2)s1 (stereo not given),-29.2
10,COc1ccc2c(c1)CN(Cc1nc3c(cnn3C)c(=O)[nH]1)CC2,-3.66
11,CC(OCC1CC1)C(=O)N1CCCN(c2ncccc2C#N)CC1 (stereo not given),27.5
12,CS(=O)(=O)NC1CCc2c(ccc(=O)n2CC2CC2)C1 (stereo not given),-5.71
13,N#Cc1ccc(NCCNc2ccc(C(F)(F)F)cn2)nc1,45.1
14,COCCCNC(=O)CN(C)C(=O)c1cc(C)ccc1O,14.3
15,c1cc(-c2noc(CN3CCn4c(nnc4C4CC4)C3)n2)co1,0.987
16,CC(C)(C)c1n[nH]c(C2CN(C(=O)c3cc(C4CC4)on3)CCO2)n1 (stereo not given),-1.24
17,Cc1cc(N2CCC(c3nnc(CN(C)C)n3C3CC3)CC2)ccn1,-33.5
18,COC(=O)COc1nc(CC(C)C)c2c(c1C#N)CCCC2,-1.99
19,O=C(Nc1ccccn1)C1=NN(c2ccccc2)C(=O)CN1,-27.9
20,Cc1cncc(C(=O)N2CCC(Cn3cc(-c4ccsc4)nn3)CC2)c1,-26.5

# Source: ChEMBL document CHEMBL3988442, “University of Dundee, Small-Polar-MMV Screening Library” (2021)
